# This is a sample that favours compounds with a hit; in the whole collection about 21% have one here.
# Pf growth 48h: Primary qHTS for delayed death inhibitors of the malarial parasite plastid, 48 hour incubation; P. falciparum luciferase growth in erythrocytes, 48 h; Potency, µM (series often up to 28.7 µM), actives largely listed as inhibitors; 310,000 compounds, 5.9% hits
#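 A one-generation exposure of luciferase-tagged malaria parasites in RPMI 1640/Albumax erythrocyte culture, 37 C and 5% CO2. Inhibition is inferred from decreased luminescence after adding detection reagent.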
# Shiga toxin inh: A qHTS for Small Molecule Inhibitors of Shiga Toxin. Vero cells, Shiga toxin protein synthesis inhibition reporter. inhibition, % at 38.7 µM. 290,000 compounds, 9.2% hits; in the data active = inhibition mostly above about 28%, no sharp cut-off; inactive = mostly below about 43%
# Cycloheximide cs: Cycloheximide Counterscreen for Small Molecule Inhibitors of Shiga Toxin; cell reporter, cycloheximide protein synthesis inhibition counterscreen; max response, %; 300,000 compounds, 12% hits; in the data active = max response mostly above about 13%, no sharp cut-off; inactive = mostly below about 14%; also: read at 38.3 µM for the half of the compounds with a filed dose
# NS1 inh: qHTS Assay for Inhibitors of Influenza NS1 Protein Function. AID 2326, 2010. 270,000 compounds, 0.4% hits. Potency, µM (highest dose often 46.1 µM); calls by dose curve; also: actives are rising curves; nearly all actives have a fitted effect of over 50% in size
#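 OD600 was taken as the measure of yeast growth restored by compound in an NS1-expressing S. cerevisiae strain. Cells had been washed out of glucose medium and diluted 1:100 into galactose -URA medium, pH 6.0.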
# Pf growth 96h: Primary qHTS for delayed death inhibitors of the malarial parasite plastid, 96 hour incubation; AID 504834, 2011; P. falciparum luciferase reporter growth, 96 h; 320,000 compounds, 6.9% hits; Potency, µM (titrated, usually from 28.7 µM), hits mostly inhibitors
#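 Parasite growth measured via integrated firefly luciferase reporter in P. falciparum. Infected erythrocytes at 2% hematocrit, 0.05% parasitemia final were treated 96 hours at 37 C under 5% CO2, and luminescence was read.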
# A number is an active result; - = inactive; ? = inconclusive; . = no result shown. Unless noted, calls follow the shape of the dose curve; as a rule, active = well fitted inhibition curve with a large enough effect; inconclusive = small, poorly fitted or top-dose-only effect, or another doubt; inactive = no such curve, though single readings can be large or run the other way.
SMILES,Pf growth 48h,Shiga toxin inh,Cycloheximide cs,NS1 inh,Pf growth 96h
COc1cc(C2NC(=O)NC(C)=C2C(=O)OC2CCC(C)CC2)ccc1O (configuration not stated),12µM,-,-,-,2.6µM
O=C(CNC(=O)c1sc2ccccc2c1Cl)NCc1cccc(C(F)(F)F)c1,?,.,.,.,-
O=C(Nc1nccs1)c1ccc([N+](=O)[O-])cc1,-,-,-,-,-
COC(=O)CC1Oc2ccc(C)cc2NC1=O (configuration not stated),.,-,-,-,9.3µM
CCc1nc(SCc2nc3ccccc3[nH]2)c2oc3ccccc3c2n1,.,-,13.7,-,?
O=C(NCc1ccco1)c1cccc(-c2nnc(-c3ccccc3)o2)c1,?,48.7,21.6,-,.
CC(=O)c1ccc(NC(=O)CN2C(=O)NC(C)(C3CCCCC3)C2=O)cc1 (configuration not stated),-,.,.,.,-
Nc1nc(=S)c2ncn([C@@H]3O[C@H](CO)[C@@H](O)[C@H]3O)c2[nH]1,10µM,.,.,.,?
Cc1ccccc1CN1CCC(n2nccc2NC(=O)CCOc2ccccc2)CC1,?,-,-,-,4.1µM
Cc1cccc(N2C(=O)CC(N(O)c3ccccc3)C2=O)c1 (configuration not stated),-,-,28,-,-
CC1=C/C(=C(\c2cc(C)c(O)c(Br)c2)c2ccccc2S(=O)(=O)O)C=C(Br)C1=O,?,-,-,-,10µM
COc1cc(OC)c(C(=O)NC2CCCc3ccccc32)cc1OC (configuration not stated),-,-,-,-,?
COc1cccc(C(=O)/C=C/Nc2ccc(S(=O)(=O)Nc3ncccn3)cc2)c1,-,103.0,42.8,-,?
CC(C)(C)c1ccc(C(=O)NCC(=O)OCc2ccc([N+](=O)[O-])cc2)cc1,-,-,-,-,0.522µM
COc1cccc(NC(=O)Nc2cccc(C)n2)c1,-,92,53,-,?
Cc1nc2cc(NC(=O)Nc3ccccc3Cl)ccc2n1C,-,28,13,-,-
OCC1(Cc2ccccc2)CCN(C2CCN(c3ccc(F)c(F)c3)CC2)CC1,-,-,-,-,-
Cc1cc2nc3c(nc2cc1C)CCCC3,-,108,59,-,-
O=C(NCc1ccccc1)C1=C[C@@H](c2csc3ccccc23)C[C@@H](OCc2ccc(CO)cc2)O1,?,-,-,-,?
CCOc1cc(/C=N\NC(=O)c2ccc(NC(=O)C(C)(C)C)cc2)ccc1OC(=O)c1cccc(C)c1,?,-,-,-,?
COc1ccc(N(CC(=O)NC2CC3CCC2C3)S(=O)(=O)c2ccc(C)cc2)cc1OC (configuration not stated),?,-,-,-,-
O=C(O)C(Cc1ccc(Cl)cc1)Sc1nc2ccccc2[nH]1 (configuration not stated),-,-,-,-,-
CN(C)S(=O)(=O)n1cc(/C=C(\NC(=O)c2ccccc2F)C(=O)NCCCn2ccnc2)c2ccccc21,10µM,-,-,-,-
Clc1cccc(SC2CCNCC2)n1,-,.,.,.,4.3µM
CCN(Cc1ccncc1)Cc1c(O)ccc2cc(Br)ccc12,5.9µM,-,-,.,6.6µM
SMILES,Pf growth 48h,Shiga toxin inh,Cycloheximide cs,NS1 inh,Pf growth 96h
N#CCCN(C(=O)c1cc2c(s1)-c1ccccc1S(=O)(=O)C2)c1ccccc1,?,-,-,-,?
COC(=O)/C=C/c1ccc(-n2cncn2)cc1,-,-,23,.,?
O=C1c2ccccc2NC2(CCCCC2)N1N=C1CCCCC1,-,44.2,60.0,-,?
COC(=O)/C=C1\SC(=Nc2ccccc2)NC1=O,-,-,-,-,-
Cc1ccc(NC(=S)c2ccc3ccccc3n2)c(C)c1,-,85.1,29.7,-,-
CC(=O)Nc1ccc(NC(=O)Cc2ccc(F)cc2)cc1,-,-,-,-,-
Cc1ccc(Cl)cc1N(CC(=O)NC1CCCC1)C(=O)c1csnn1,-,-,-,-,-
O=C1c2ccccc2C(=O)c2[nH]c(=O)[nH]c21,.,-,-,-,1.65µM
Cc1ccc(C)c(OCc2cc(C(=O)N3C[C@H]4C[C@@H](C3)c3cccc(=O)n3C4)no2)c1,-,-,-,-,-
O=C1c2ccccc2C(=O)N1CCCc1nc(-c2ccc(Cl)cc2)no1,.,-,-,-,?
OCC1OC(O)C(O)C(O)C1O (configuration not stated),-,-,-,.,?

# Assay outcomes (PubChem)
